Experimental data: PubChem BioAssay AID1159580 (chemical genetic matrix, 2015)
Several values for one entry are separate records, joined by “and”; a condition that tells them apart may be missing. Identical values can stand only once. Hit rate of the full screen: of about 5,500 compounds, about 2,000 (36%) were called active. About 18% were inconclusive and are not listed. No stated cut-off is given here; in the data, active means normalized growth mostly below about 0.91 (no sharp cut-off); inconclusive means no clear call, values can overlap the other calls; inactive means mostly above about 0.92. This is one part of the list.

Test: chemical genetic growth profiling, strain panel (AID 1159580);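 further: tested at 20 µM; growth read once vehicle control cultures reached saturation at 30 °C; 1 = growth at the plate median or of vehicle wells; lower values mean less growth of the strain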
Conditions: S. cerevisiae deletion strains, growth OD

Measured: normalized growth

COc1ccc2c(c1OC)C(=O)OC2[C@H]1c2c(cc3c(c2OC)OCO3)CCN1C (some centres not stated)
inactive: locus YAL013W, strain DEP1, active compounds read low 1.01 | locus YAL021C, strain ccr4, active compounds read low 1.02 | locus YAL026C, strain drs2, active compounds read low 1.02 | locus YAL030W, strain snc1, active compounds read low 1.02 | locus YBL061C, strain skt5, active compounds read low 1.01 | locus YBR009C, strain hhf1, active compounds read low 1.02 | locus YBR021W, strain FUR4, active compounds read low 1.01 | locus YBR023C, strain chs3, active compounds read low 1.02 | locus YBR171W, strain sec66, active compounds read low 1.01 | locus YBR229C, strain ROT2, active compounds read low 1.01 | locus YBR231C, strain swc5, active compounds read low 1.01 | locus YBR279W, strain paf1, active compounds read low 1.01 | locus YCL011C, strain gbp2, active compounds read low 1.02 | locus YCL016C, strain dcc1, active compounds read low 1.02 | locus YCL029C, strain bik1, active compounds read low 0.987 | locus YCL061C, strain MRC1, active compounds read low 1.01 | locus YCL069W, strain vba3, active compounds read low 1.01 | locus YCR088W, strain abp1, active compounds read low 1.01 | locus YDL005C, strain med2, active compounds read low 0.995 | locus YDL035C, strain GPR1, active compounds read low 1.01 | locus YDL040C, strain nat1, active compounds read low 1 | locus YDL074C, strain BRE1, active compounds read low 1.04 | locus YDL101C, strain DUN1, active compounds read low 1 | locus YDL134C, strain PPH21, active compounds read low 1.01 | locus YDL185W, strain tfp1, active compounds read low 0.966 | locus YDL192W, strain arf1, active compounds read low 0.968 | locus YDR001C, strain nth1, active compounds read low 1 | locus YDR069C, strain doa4, active compounds read low 1.02 | locus YDR101C, strain arx1, active compounds read low 0.995 | locus YDR137W, strain rgp1, active compounds read low 1.04 | locus YDR159W, strain sac3, active compounds read low 0.953 | locus YDR162C, strain NBP2, active compounds read low 0.983 | locus YDR195W, strain ref2 0.993 | locus YDR297W, strain sur2, active compounds read low 1.02 | locus YDR318W, strain mcm21, active compounds read low 0.965 | locus YDR334W, strain swr1, active compounds read low 1 | locus YDR335W, strain msn5, active compounds read low 1.01 | locus YDR388W, active compounds read low 0.985 | locus YDR392W, strain spt3, active compounds read low 0.892 | locus YDR502C, strain sam2, active compounds read low 0.984 | locus YEL003W, strain gim4, active compounds read low 1.02 | locus YEL037C, strain rad23, active compounds read low 1 | locus YEL061C, strain CIN8 (second series), active compounds read low 0.996 | locus YEL061C, strain CIN8, active compounds read low 1 | locus YER015W, strain faa2, active compounds read low 1.01 | locus YER016W, strain bim1, active compounds read low 1 | locus YER110C, active compounds read low 0.994 | locus YER111C, strain swi4, active compounds read low 1.01 | locus YER155C, strain BEM2 (second series), active compounds read low 0.98 | locus YER155C, strain BEM2, active compounds read low 0.992 | locus YER167W, strain BCK2, active compounds read low 1 | locus YFR010W, strain ubp6, active compounds read low 1 | locus YGL078C, strain dbp3, active compounds read low 0.989 | locus YGL086W, strain mad1, active compounds read low 1.01 | locus YGL167C, strain pmr1, active compounds read low 1.01 | locus YGL173C, strain kem1, active compounds read low 1.01 | locus YGL227W, strain vid30, active compounds read low 1.01 | locus YGL240W, strain doc1, active compounds read low 1.02 | locus YGL248W, strain PDE1, active compounds read low 1.01 | locus YGL253W, strain hxk2, active compounds read low 1.02 | locus YGR135W, strain pre9, active compounds read low 0.986 | locus YGR252W, strain gcn5, active compounds read low 1.19 | locus YHR013C, strain ard1, active compounds read low 1.02 | locus YHR027C, strain rpn1, active compounds read low 1.01 | locus YHR030C, strain SLT2, active compounds read low 0.995 and 0.993 | locus YHR079C, strain IRE1 (second series), active compounds read low 0.978 | locus YHR079C, strain IRE1, active compounds read low 0.999 | locus YHR094C, strain hxt1, active compounds read low 0.988 | locus YHR129C, strain ARP1, active compounds read low 0.999 | locus YHR142W, strain chs7, active compounds read low 1 | locus YHR200W, strain rpn10, active compounds read low 0.98 | locus YIL066C, strain RNR3, active compounds read low 1.01 | locus YIL073C, strain SPO22, active compounds read low 0.857 | locus YIL125W, strain kgd1, active compounds read low 0.986 | locus YIR030C, strain dcg1, active compounds read low 0.997 | locus YJL092W, strain hpr5, active compounds read low 1.01 | locus YJL095W, strain BCK1 (second series), active compounds read low 1.01 | locus YJL095W, strain BCK1, active compounds read low 1.02 and 1 | locus YJL115W, strain asf1, active compounds read low 1.01 | locus YJL129C, strain trk1, active compounds read low 0.995 | locus YJL134W, strain LCB3, active compounds read low 0.996 | locus YJL154C, strain vps35, active compounds read low 1.02 | locus YJL164C, strain tpk1, active compounds read low 1.03 | locus YJL166W, strain qcr8, active compounds read low 1 | locus YJL168C, strain set2, active compounds read low 0.987 | locus YJL187C, strain SWE1 (second series), active compounds read low 0.997 | locus YJL187C, strain SWE1, active compounds read low 1.02
